The supplement of paper PMC6555819

Experiments:
Experiment in all cases: PBM binding z-score (relative to random genomic background probes); higher = stronger binding; sequences stand for … in GC…GCGATTGACAGCGTAGAATGAAGG
[1] = system: FXR:RXRa (NR concentration 270 nM, RXRa partner concentration 90 nM)
Procedure, shortened: (§1)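 Binding buffer was PBS pH 7.4 with 2% milk, 0.02% Triton X-100, 1 mM DTT, 0.2 mg/mL BSA and 0.4 mg/ml salmon testes DNA. In it, ligand-free nuclear receptor dimers were incubated 1 h on custom Agilent 4×180K protein-binding microarrays carrying double-stranded probes. Antibodies against each partner (one per run) detected binding, and z-scores were calculated against random background probes after regression normalization of scanned fluorescence.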

[2] = system: LXRa:RXRa (NR concentration 270 nM, RXRa partner concentration 90 nM)
Procedure, shortened: as §1

[3] = system: LXRa homodimer (NR concentration 270 nM)
Procedure, shortened: as §1

[4] = system: LXRb:RXRa (NR concentration 270 nM, RXRa partner concentration 90 nM)
Procedure, shortened: as §1

[5] = system: LXRb homodimer (NR concentration 270 nM)
Procedure, shortened: as §1

[6] = system: PPARa:RXRa (NR concentration 270 nM, RXRa partner concentration 90 nM)
Procedure, shortened: as §1

[7] = system: PPARg:RXRa (NR concentration 180 nM, RXRa partner concentration 90 nM)
Procedure, shortened: as §1

[8] = system: PPARg:RXRa 270nM:90nM, anti-RXR (NR concentration 270 nM, RXRa partner concentration 90 nM)
Procedure, shortened: as §1

[9] = system: PPARg:RXRa 30nM:10nM, anti-RXR (NR concentration 30 nM, RXRa partner concentration 10 nM)
Procedure, shortened: as §1

[10] = system: PPARg:RXRa 90nM:30nM, anti-RXR (NR concentration 90 nM, RXRa partner concentration 30 nM)
Procedure, shortened: as §1

[11] = system: PPARg:RXRa DBDmut IVT, anti-RXR (DBD mutation: RXRa K156A/R161A, NR concentration 270 nM, RXRa partner concentration 90 nM)
Procedure, shortened: as §1

[12] = system: PPARg:RXRa IVT, anti-PPARg (NR concentration 270 nM, RXRa partner concentration 90 nM)
Procedure, shortened: as §1

[13] = system: PPARg DBDmut:RXRa IVT, anti-PPARg (DBD mutation: PPARg1 K132A/R137A, NR concentration 270 nM, RXRa partner concentration 90 nM)
Procedure, shortened: as §1

[14] = system: PPARg DBDmut IVT, anti-PPARg (DBD mutation: PPARg1 K132A/R137A, NR concentration 270 nM)
Procedure, shortened: as §1

[15] = system: PPARg homodimer (NR concentration 180 nM)
Procedure, shortened: as §1

[16] = system: PXR:RXRa (NR concentration 270 nM, RXRa partner concentration 90 nM)
Procedure, shortened: as §1

[17] = system: PXR homodimer (NR concentration 270 nM)
Procedure, shortened: as §1

[18] = system: RARa:RXR (NR concentration 270 nM, RXRa partner concentration 90 nM)
Procedure, shortened: as §1

[19] = system: RARa homodimer (NR concentration 270 nM)
Procedure, shortened: as §1

[20] = system: RARb:RXRa (NR concentration 270 nM, RXRa partner concentration 90 nM)
Procedure, shortened: as §1

| Sequence | PBM binding z-score [1] | PBM binding z-score [2] | PBM binding z-score [3] | PBM binding z-score [4] | PBM binding z-score [5] | PBM binding z-score [6] | PBM binding z-score [7] | PBM binding z-score [8] | PBM binding z-score [9] | PBM binding z-score [10] | PBM binding z-score [11] | PBM binding z-score [12] | PBM binding z-score [13] | PBM binding z-score [14] | PBM binding z-score [15] | PBM binding z-score [16] | PBM binding z-score [17] | PBM binding z-score [18] | PBM binding z-score [19] | PBM binding z-score [20] |
| --- | --- | --- | --- | --- | --- | --- | --- | --- | --- | --- | --- | --- | --- | --- | --- | --- | --- | --- | --- | --- |
| GCAGACAGGTGAAAGGCAGGTAACTCAGGGTGGC | 0.0647 | 0.0817 | -0.103 | -0.00398 | -0.276 | 0.899 | 0.826 | 0.901 | -0.278 | 0.391 | 0.331 | 0.821 | -0.179 | -1.25 | 0.447 | -0.081 | -0.0558 | 0.332 | 0.233 | 0.812 |
| AGTCAAAGTTCAGGACGAGGTAGCGTAAAGCACG | 3.74 | 3.36 | 1.03 | 1.58 | -0.21 | 3.13 | 4.27 | 4.86 | 1.87 | 3.74 | -0.637 | 1.36 | -0.194 | -0.537 | 1.46 | 2.36 | 0.831 | 2.26 | 0.252 | 4.31 |
| TCATATAGGTACTACAGGTGAAAGTCGGCATCTA | 0.842 | 1.92 | 0.924 | 1.03 | 0.0353 | 1.4 | 0.768 | 2.18 | 3.93 | 2.89 | 2.86 | 1.16 | 0.618 | 1.02 | 0.506 | 0.663 | 0.0757 | 0.847 | 0.606 | 0.472 |
| TCTTGTAGATCAGCAGGTTAATAAAGCTGGCCAA | 0.186 | 0.321 | -0.0562 | 0.223 | -0.339 | 0.462 | -0.26 | 1.38 | 2.55 | 1.7 | 1.69 | 0.368 | 0.134 | 0.645 | -0.332 | 0.185 | -0.721 | 0.556 | 0.0648 | 0.000915 |
| GCGACTGGGGCATCAGCATGTTACCATAACTTAA | -0.56 | -0.551 | -0.462 | 0.363 | -0.493 | 0.258 | 0.836 | 0.643 | -0.13 | -0.0118 | 3.55 | 2.94 | -0.0811 | -0.739 | -0.0822 | -0.238 | -0.758 | -0.253 | -0.423 | 0.376 |
| CGTCCAAGATCAAAGGTCAGTGAAGAGATGACGG | 3.66 | 3.73 | 1.53 | 3.21 | 0.413 | 4.84 | 5.29 | 5.82 | 3.81 | 5.56 | 0.235 | 2.39 | 0.493 | -0.0647 | 3.36 | 3.67 | 0.13 | 5.06 | 1.29 | 4.37 |
| TCTATTAGTTGATTAGGGGAACCGAAACAGCGGA | 0.954 | 0.771 | 0.585 | 0.845 | 1.38 | 0.915 | 0.0434 | 2.05 | 4.11 | 2.94 | 2.55 | 0.819 | 0.627 | 1.48 | 1.45 | 0.576 | 0.595 | 0.544 | 2.06 | 0.416 |
| TAGCCTAGGTCATGCGGGCCACTATAGTGTCGGC | 4.19 | 3.36 | 0.309 | 1.86 | -0.164 | 3.55 | 2.41 | 2.65 | 0.295 | 1.5 | 1.87 | 3.38 | -0.194 | 0.594 | 1.72 | 1.69 | -0.634 | 2.72 | 0.388 | 3.69 |
| GCTAGTTGGTCAGTAAAAGGTCACACATCGGTCG | 3.3 | 4.12 | 4.59 | 4.13 | 0.936 | 4.23 | 2.71 | 4.56 | 2.08 | 3.74 | 1.75 | 2.98 | 0.0513 | 0.435 | 4.49 | 4.7 | 1.49 | 5.23 | 2.58 | 4.26 |
| CGTCCAAGGGCAAAGGTCAGTGAAGAGATGACGG | 4.46 | 4.17 | 0.705 | 3.56 | -0.199 | 5.39 | 8.11 | 7.1 | 5.37 | 7.34 | 1.01 | 4.07 | -0.495 | -0.877 | 1.99 | 4.76 | 0.541 | 6.49 | 0.911 | 4.78 |
| CCTAGCAGGCCAATCTGGGTCACTCTAGGCTTGA | 0.0739 | 0.774 | -0.56 | 0.28 | -1.07 | 2.36 | 1.46 | 1.75 | -0.203 | 0.673 | 3.94 | 4.77 | -0.959 | -1.14 | 0.236 | 0.544 | -0.524 | 1.17 | -1.01 | 1.28 |
| CCTTAAGGGTCACTGACAGGTTATAGCATTTGGA | 7.39 | 5.66 | 0.887 | 5.01 | 0.447 | 6.24 | 6.29 | 6.19 | 2.45 | 4.77 | 3.94 | 4.19 | 0.865 | 0.0136 | 3.85 | 4.69 | 0.0863 | 5.85 | 1.33 | 5.18 |
| ACTAGCATGCCAAGGGTCACTCAAGATTAGTCCG | 2.51 | 2.97 | 0.285 | 2.95 | 0.101 | 4.14 | 5.14 | 6.08 | 3.82 | 6.39 | 0.455 | 2.66 | -0.409 | 0.469 | 2.73 | 3.31 | -0.0678 | 4.02 | 0.721 | 3.38 |
| TCTGCTGGGTCAGTTGGTCAGCTAACGAGCTGCC | 0.384 | -0.0859 | -1.01 | 0.206 | 0.206 | 1.4 | 0.0356 | 1.6 | 1.09 | 1.19 | 2.22 | 2.74 | 0.569 | -0.161 | -0.167 | 0.0304 | -0.922 | 0.33 | -0.731 | 3.19 |
| ATACCAAGGTGATCGTGTGGTCGTTGATACTAAC | 0.493 | 0.0735 | -0.0332 | 0.23 | -0.176 | 0.206 | 0.285 | 0.406 | -0.115 | -0.212 | 0.658 | 0.953 | 0.0763 | 0.561 | 0.519 | 0.0212 | -0.0663 | 0.0038 | 0.00751 | 0.737 |
